The record followed here is paper PMC7862700, “An all-to-all approach to the identification of sequence-specific readers for epigenetic DNA modifications on cytosine”.

Common to all, as to test: DAPPL (digital affinity profiling via proximity ligation, sequencing); 10 mM Tris-HCl pH 7.5, 50 mM NaCl, 1 mM DTT, 4% glycerol, room temperature, 30 min; GST-TFs on glutathione beads, 16-mer random dsDNA library, 0.1% formaldehyde crosslink after washing; high values mean tight binding
The target in one experiment is T1, FLI1 (Homo sapiens, UniProt Q01543 1-452).
T1 sequence: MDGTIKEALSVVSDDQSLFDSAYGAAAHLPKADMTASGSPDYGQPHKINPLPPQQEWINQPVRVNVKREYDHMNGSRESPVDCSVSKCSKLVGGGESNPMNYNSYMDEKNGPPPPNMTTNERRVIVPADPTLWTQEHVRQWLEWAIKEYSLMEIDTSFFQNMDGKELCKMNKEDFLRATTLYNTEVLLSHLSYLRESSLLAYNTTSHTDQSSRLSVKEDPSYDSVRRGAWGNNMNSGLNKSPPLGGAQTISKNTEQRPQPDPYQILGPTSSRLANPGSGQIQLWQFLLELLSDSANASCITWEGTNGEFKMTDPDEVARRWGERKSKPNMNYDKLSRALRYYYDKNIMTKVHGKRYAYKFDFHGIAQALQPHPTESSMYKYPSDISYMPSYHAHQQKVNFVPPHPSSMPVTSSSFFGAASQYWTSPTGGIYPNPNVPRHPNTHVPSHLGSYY
To be noted: protein: recombinant; tags: N-terminal GST; dsDNA, one strand shown. The method in brief: (§1)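 The binding signal reported is, for every hexamer, its read frequency for a factor over its read frequency for the tag-only sample. Reads came from pools of yeast-expressed, GST-fused human transcription factors on glutathione beads, barcoded with DNA and mixed with that sample, which were incubated with 200 nmole of a random double-stranded 16-mer DNA library in Tris/NaCl/DTT/glycerol buffer at room temperature for 30 min. After washing, the pools were crosslinked with 0.1% formaldehyde, proximity-ligated with BsaI/T4 ligase for 1 h at 37 °C, PCR-amplified and sequenced on an Illumina NextSeq500.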

Another experiment concerns the target T2, ELK1 (Homo sapiens, UniProt P19419 1-428).
T2 sequence: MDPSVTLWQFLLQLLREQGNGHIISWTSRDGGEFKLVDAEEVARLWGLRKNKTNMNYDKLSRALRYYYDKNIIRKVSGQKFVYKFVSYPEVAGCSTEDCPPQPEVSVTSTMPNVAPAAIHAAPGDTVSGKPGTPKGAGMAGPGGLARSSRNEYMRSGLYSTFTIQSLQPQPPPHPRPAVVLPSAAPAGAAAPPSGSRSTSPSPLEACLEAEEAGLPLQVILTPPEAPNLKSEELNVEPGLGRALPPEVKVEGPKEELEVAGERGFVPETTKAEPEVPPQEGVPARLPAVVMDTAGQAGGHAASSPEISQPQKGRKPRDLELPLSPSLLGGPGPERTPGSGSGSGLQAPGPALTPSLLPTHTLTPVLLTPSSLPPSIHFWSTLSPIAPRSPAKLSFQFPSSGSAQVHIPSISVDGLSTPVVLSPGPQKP
To be noted: protein: recombinant; tags: N-terminal GST; dsDNA, one strand shown. The method in brief:
as §1

Another experiment addresses T3, GABPA (Homo sapiens, UniProt Q06546 1-454).
T3 sequence: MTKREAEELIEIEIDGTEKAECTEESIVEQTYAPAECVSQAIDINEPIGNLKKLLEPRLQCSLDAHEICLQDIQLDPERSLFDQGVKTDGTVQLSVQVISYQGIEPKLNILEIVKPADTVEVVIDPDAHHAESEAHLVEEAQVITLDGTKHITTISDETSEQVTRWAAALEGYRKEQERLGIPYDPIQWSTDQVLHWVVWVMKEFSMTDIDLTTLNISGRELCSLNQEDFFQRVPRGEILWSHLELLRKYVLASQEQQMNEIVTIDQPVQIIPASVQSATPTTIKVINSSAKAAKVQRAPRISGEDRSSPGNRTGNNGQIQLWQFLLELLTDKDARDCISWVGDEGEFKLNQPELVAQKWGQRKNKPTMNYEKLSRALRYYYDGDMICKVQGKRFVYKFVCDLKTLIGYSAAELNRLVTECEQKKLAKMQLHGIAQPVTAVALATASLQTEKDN
Conditions: protein: recombinant; tags: N-terminal GST; dsDNA, one strand shown. The method in brief:
as §1

The target of the next experiment is T4, ERG (Homo sapiens, UniProt P11308 1-479).
T4 sequence: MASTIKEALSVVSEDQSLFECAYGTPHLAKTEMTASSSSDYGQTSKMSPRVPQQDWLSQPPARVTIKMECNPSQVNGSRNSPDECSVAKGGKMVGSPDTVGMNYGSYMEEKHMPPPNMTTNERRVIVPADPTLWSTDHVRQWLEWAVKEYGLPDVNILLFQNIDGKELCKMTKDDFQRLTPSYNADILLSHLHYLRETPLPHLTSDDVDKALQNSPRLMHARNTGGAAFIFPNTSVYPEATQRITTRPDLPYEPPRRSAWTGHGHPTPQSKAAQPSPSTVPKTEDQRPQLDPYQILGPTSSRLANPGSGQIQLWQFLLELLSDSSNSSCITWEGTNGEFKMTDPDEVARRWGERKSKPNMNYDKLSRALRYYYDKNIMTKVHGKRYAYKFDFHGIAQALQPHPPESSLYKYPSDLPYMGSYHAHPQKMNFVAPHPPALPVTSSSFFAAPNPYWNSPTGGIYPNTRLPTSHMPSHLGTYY
To be noted: protein: recombinant; tags: N-terminal GST; dsDNA, one strand shown. The method in brief: as §1

In a further experiment the target is ELF1 (Homo sapiens, UniProt P32519 1-619). To be noted: protein: recombinant; tags: N-terminal GST; dsDNA, one strand shown. The method in brief: as §1
In a further experiment the target is T5, EHF (Homo sapiens, UniProt Q9NZC4 1-300).
T5 sequence: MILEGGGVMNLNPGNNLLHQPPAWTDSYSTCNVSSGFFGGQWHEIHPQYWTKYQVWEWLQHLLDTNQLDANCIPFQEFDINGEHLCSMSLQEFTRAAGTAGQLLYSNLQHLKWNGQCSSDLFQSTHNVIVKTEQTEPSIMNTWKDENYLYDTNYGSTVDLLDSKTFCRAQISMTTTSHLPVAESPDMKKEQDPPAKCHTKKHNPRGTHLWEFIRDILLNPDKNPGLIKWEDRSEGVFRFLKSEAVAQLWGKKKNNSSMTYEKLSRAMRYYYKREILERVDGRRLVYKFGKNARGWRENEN
Conditions: protein: recombinant; tags: N-terminal GST; dsDNA, one strand shown. The method in brief:
as §1

For a further experiment, the target named is SPI1 (Homo sapiens, UniProt P17947 1-270). Conditions: protein: recombinant; tags: N-terminal GST; dsDNA, one strand shown. The method in brief:
as §1

In a further experiment the target is SPIB (Homo sapiens, UniProt Q01892 1-262). To be noted: protein: recombinant; tags: N-terminal GST; dsDNA, one strand shown. The method in brief: as §1
In a further experiment the target is T6, ELK3 (Homo sapiens, UniProt P41970 1-407).
T6 sequence: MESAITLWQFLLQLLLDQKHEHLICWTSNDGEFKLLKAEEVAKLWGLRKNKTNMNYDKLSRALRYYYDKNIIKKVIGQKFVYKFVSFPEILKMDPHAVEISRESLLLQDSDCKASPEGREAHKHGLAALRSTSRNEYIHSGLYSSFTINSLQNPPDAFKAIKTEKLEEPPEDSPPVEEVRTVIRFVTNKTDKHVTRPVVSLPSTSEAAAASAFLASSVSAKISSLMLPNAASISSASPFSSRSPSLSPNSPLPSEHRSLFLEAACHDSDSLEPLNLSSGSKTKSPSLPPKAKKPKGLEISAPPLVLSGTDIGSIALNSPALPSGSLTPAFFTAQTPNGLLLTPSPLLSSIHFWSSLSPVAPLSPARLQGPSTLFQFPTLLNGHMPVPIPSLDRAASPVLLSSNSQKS
To be noted: protein: recombinant; tags: N-terminal GST; dsDNA, one strand shown. The method in brief: as §1

A further experiment addresses T7, FEV (Homo sapiens, UniProt Q99581 1-238).
T7 sequence: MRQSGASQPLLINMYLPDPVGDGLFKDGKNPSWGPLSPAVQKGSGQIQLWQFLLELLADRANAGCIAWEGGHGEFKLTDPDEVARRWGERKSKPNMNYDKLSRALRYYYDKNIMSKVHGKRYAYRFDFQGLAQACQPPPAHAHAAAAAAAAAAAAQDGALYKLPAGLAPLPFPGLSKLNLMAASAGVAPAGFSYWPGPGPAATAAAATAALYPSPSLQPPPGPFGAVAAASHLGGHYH
To be noted: protein: recombinant; tags: N-terminal GST; dsDNA, one strand shown. The method in brief:
as §1

In a further experiment the target is ETV5 (Homo sapiens, UniProt P41161 1-510). Conditions: protein: recombinant; tags: N-terminal GST; dsDNA, one strand shown. The method in brief:
as §1

The next experiment addresses HSF1 (Homo sapiens, UniProt Q00613 1-529). Conditions: protein: recombinant; tags: N-terminal GST; chain copies: 3; dsDNA, one strand shown. The method in brief:
as §1

The next experiment deals with T8, SPIC (Homo sapiens, UniProt Q8N5J4 1-248).
T8 sequence: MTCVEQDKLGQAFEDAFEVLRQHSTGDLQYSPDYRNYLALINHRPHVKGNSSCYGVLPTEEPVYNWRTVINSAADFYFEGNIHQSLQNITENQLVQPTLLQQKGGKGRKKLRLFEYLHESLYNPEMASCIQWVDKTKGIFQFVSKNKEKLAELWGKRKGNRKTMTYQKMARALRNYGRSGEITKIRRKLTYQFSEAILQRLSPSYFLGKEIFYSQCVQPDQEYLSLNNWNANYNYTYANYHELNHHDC
Conditions: protein: recombinant; tags: N-terminal GST; dsDNA, one strand shown. The method in brief: as §1

The next experiment has as its target ELF4 (Homo sapiens, UniProt Q99607 1-663). To be noted: protein: recombinant; tags: N-terminal GST; dsDNA, one strand shown. The method in brief:
as §1

The target in a further experiment is T9, ELK4 (Homo sapiens, UniProt P28324-2 1-405).
T9 sequence: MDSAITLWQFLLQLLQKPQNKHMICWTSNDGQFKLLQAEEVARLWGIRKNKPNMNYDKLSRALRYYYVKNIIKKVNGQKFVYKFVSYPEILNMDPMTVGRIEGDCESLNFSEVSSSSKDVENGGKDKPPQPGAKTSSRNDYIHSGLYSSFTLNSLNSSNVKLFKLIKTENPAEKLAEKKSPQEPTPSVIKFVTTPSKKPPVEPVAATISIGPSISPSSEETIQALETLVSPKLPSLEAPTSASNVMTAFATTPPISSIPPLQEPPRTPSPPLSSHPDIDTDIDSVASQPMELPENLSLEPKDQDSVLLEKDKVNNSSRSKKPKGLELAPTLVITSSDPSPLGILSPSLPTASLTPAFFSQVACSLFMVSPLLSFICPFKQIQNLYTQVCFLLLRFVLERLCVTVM
Conditions: protein: recombinant; tags: N-terminal GST; dsDNA, one strand shown. The method in brief:
as §1

The next experiment deals with T10, ETV2 (Homo sapiens, UniProt O00321 1-342).
T10 sequence: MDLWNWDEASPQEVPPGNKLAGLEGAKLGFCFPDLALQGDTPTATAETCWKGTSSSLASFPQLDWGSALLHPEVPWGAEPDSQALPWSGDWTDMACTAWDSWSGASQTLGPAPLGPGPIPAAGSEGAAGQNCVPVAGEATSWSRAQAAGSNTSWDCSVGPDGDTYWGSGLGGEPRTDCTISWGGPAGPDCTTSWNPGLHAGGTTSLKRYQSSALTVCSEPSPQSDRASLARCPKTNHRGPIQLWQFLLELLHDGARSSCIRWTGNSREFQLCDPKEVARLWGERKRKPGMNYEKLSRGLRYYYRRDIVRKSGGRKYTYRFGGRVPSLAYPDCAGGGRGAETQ
Conditions: protein: recombinant; tags: N-terminal GST; dsDNA, one strand shown. The method in brief:
as §1

A further experiment deals with T11, ELF3 (Homo sapiens, UniProt P78545 1-371).
T11 sequence: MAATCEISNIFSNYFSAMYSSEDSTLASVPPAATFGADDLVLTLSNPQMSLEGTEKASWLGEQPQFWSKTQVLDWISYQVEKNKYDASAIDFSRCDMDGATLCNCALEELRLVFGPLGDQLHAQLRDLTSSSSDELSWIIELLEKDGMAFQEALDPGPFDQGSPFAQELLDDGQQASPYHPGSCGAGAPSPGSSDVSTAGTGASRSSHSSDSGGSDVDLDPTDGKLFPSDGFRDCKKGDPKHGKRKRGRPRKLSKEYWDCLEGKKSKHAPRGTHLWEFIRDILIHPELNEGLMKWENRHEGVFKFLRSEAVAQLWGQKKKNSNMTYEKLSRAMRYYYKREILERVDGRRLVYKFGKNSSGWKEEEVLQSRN
To be noted: protein: recombinant; tags: N-terminal GST; dsDNA, one strand shown. The method in brief:
as §1

The target in a further experiment is CRX (Homo sapiens, UniProt O43186 1-299). To be noted: protein: recombinant; tags: N-terminal GST; dsDNA, one strand shown. The method in brief: as §1
The target in the next experiment is ETV1 (Homo sapiens, UniProt P50549 1-477). Conditions: protein: recombinant; tags: N-terminal GST; dsDNA, one strand shown. The method in brief:
as §1

Sequence of ELF1 (P32519 whole entry): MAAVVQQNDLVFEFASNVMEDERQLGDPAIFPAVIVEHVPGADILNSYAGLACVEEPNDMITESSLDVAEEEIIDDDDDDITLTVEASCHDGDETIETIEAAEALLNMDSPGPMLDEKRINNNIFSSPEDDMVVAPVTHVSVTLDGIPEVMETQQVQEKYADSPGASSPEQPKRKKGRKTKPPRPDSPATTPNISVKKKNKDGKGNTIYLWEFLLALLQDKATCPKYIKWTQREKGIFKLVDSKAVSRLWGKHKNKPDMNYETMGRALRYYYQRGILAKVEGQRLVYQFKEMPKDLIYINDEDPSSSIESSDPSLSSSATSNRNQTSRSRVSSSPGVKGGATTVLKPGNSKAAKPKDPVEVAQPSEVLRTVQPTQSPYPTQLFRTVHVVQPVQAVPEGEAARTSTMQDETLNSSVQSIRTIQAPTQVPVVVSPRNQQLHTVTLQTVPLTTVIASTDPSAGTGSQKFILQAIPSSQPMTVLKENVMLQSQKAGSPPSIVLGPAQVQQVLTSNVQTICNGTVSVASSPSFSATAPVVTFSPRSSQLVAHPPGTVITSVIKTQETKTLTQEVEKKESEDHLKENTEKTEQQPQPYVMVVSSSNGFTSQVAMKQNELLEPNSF
Sequence of ETV1 (P50549 whole entry): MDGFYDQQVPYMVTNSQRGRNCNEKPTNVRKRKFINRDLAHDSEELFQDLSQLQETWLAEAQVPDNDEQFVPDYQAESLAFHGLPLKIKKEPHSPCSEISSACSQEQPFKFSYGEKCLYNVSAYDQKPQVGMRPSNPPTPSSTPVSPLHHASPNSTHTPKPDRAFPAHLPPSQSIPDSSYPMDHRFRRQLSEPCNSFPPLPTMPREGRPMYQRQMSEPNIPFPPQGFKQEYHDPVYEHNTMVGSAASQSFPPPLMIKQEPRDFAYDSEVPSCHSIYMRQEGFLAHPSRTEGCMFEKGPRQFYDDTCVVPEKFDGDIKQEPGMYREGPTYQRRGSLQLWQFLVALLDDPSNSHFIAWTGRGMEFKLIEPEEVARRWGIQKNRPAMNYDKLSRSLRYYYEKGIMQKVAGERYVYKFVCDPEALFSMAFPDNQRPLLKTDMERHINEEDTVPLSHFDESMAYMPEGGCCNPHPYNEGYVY
Sequence of HSF1 (Q00613 whole entry): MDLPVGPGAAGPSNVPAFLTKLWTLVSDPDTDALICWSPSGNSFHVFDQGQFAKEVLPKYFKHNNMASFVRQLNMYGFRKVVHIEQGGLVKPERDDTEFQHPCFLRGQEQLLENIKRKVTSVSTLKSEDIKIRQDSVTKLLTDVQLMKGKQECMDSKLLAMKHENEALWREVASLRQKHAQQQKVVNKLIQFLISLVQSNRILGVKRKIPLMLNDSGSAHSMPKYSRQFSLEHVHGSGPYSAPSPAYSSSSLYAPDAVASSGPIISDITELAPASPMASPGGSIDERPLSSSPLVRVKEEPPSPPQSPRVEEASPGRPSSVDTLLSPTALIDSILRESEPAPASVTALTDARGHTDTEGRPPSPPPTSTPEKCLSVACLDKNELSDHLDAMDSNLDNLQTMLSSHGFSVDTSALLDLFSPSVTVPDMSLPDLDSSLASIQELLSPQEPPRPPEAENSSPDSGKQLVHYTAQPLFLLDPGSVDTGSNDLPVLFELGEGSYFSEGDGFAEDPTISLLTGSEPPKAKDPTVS
Sequence of ETV5 (P41161 whole entry): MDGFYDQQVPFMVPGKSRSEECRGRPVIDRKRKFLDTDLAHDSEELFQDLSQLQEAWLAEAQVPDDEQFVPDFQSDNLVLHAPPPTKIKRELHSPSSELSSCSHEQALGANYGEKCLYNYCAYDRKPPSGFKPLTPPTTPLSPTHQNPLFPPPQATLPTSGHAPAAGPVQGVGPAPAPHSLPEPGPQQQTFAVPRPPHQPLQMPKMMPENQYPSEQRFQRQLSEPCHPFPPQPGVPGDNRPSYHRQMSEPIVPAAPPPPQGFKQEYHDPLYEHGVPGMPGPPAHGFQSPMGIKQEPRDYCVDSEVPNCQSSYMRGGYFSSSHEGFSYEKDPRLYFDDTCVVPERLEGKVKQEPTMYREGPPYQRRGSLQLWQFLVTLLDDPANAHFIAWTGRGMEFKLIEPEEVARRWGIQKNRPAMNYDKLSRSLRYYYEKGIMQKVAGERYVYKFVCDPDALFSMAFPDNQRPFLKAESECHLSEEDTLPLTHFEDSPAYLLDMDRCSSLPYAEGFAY
Sequence of ELF4 (Q99607 whole entry): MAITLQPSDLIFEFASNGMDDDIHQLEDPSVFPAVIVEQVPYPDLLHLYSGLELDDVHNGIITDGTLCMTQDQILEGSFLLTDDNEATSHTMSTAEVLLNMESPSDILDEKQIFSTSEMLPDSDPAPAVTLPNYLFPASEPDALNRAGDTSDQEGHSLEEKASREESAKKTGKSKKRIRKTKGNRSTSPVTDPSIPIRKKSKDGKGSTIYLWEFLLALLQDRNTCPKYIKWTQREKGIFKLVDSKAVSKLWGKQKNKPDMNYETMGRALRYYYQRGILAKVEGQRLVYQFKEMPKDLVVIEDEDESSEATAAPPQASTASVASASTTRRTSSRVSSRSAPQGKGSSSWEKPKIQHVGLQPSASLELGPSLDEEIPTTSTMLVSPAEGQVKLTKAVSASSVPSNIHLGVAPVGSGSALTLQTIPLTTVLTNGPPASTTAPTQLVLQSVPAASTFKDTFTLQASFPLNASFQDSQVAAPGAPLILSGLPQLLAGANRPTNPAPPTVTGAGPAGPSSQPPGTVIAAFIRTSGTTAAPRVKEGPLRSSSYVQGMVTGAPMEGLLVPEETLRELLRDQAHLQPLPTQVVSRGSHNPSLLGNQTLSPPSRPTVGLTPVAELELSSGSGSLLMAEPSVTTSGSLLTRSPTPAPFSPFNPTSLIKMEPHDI
Sequence of SPIB (Q01892 whole entry): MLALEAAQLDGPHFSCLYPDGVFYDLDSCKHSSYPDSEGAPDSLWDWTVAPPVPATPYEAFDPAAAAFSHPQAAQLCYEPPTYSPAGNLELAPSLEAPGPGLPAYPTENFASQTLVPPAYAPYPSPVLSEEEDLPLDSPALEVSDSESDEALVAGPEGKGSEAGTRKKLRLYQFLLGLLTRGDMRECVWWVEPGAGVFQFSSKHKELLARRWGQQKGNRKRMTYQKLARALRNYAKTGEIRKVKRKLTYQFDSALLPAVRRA
Sequence of CRX (O43186 whole entry): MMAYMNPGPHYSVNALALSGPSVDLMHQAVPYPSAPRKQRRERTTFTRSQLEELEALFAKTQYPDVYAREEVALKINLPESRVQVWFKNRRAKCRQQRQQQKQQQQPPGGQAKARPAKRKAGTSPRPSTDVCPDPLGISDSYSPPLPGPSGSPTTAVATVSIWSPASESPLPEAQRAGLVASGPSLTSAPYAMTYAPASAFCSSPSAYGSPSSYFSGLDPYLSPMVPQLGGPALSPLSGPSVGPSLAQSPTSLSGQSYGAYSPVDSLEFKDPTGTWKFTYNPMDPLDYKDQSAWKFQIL

Consider TGTTTG, for which the binding signal was 1.52 fold enrichment (6-mer frequency, TF over GST control) in the experiment with FLI1; 1.31 fold enrichment (6-mer frequency, TF over GST control) with ELK1; 1.32 fold enrichment (6-mer frequency, TF over GST control) in the experiment with GABPA; 1.27 fold enrichment (6-mer frequency, TF over GST control) with ERG; 1.22 fold enrichment (6-mer frequency, TF over GST control) with ELF1; 1.31 fold enrichment (6-mer frequency, TF over GST control) with EHF. For the same sequence, the binding signal in the experiment with SPI1 was 1.29 fold enrichment (6-mer frequency, TF over GST control); in the experiment with SPIB, 1.42 fold enrichment (6-mer frequency, TF over GST control); with ELK3, 1.29 fold enrichment (6-mer frequency, TF over GST control); in the experiment with FEV, 1.21 fold enrichment (6-mer frequency, TF over GST control); with ETV5 it was 1.23 fold enrichment (6-mer frequency, TF over GST control); with HSF1 it was 1.06 fold enrichment (6-mer frequency, TF over GST control). In addition, the binding signal was 1.29 fold enrichment (6-mer frequency, TF over GST control) in the experiment with SPIC; 1.36 fold enrichment (6-mer frequency, TF over GST control) with ELF4; 1.38 fold enrichment (6-mer frequency, TF over GST control) with ELK4; 1.14 fold enrichment (6-mer frequency, TF over GST control) in the experiment with ETV2; 1.46 fold enrichment (6-mer frequency, TF over GST control) with ELF3; 1.08 fold enrichment (6-mer frequency, TF over GST control) in the experiment with CRX. For the same sequence, the binding signal in the experiment with ETV1 was 1.38 fold enrichment (6-mer frequency, TF over GST control).
